Data as given in PubChem BioAssay (EPA / NIEHS).
Results filed as inconclusive are left out. Active and inactive are the calls of the source. Rule for the calls: active = hit-call score of the fitted dose curve at least 0.9, where 1 is the maximum; inconclusive = response in the unintended direction; inactive = score below 0.9.

What follows are molecules tested against chimpanzee Androgen Receptor (AR), AR (gene 747460) (UniProt O97775) (assay: NVS_NR_cAR: NovaScreen (NVS) Nuclear Receptor Binding Assay for chimpanzee Androgen Receptor (AR) (AID 2283346);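 note: a loss of bound radioligand signal versus DMSO counts as binding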).
Description: NVS_NR_cAR is a biochemical, single-readout assay that uses extracted gene-proteins from Sf9/Sf21 in a cell-free assay. Measurements were taken 72 hours after chemical dosing in a 96-well plate.NVS_NR_cAR is one of one assay component(s) measured or calculated from the NVS_NR_cAR assay. It is designed to make measurements of radioligand binding, a form of binding reporter, as detected with scintillation counting signals by Lysate-based radiodetection technology.Data from the assay component NVS_NR_cAR was analyzed into 1 assay endpoint. This assay endpoint, NVS_NR_cAR, was analyzed in the positive analysis fitting direction relative to DMSO as the negative control and baseline of activity. Using a type of binding reporter, loss-of-signal activity can be used to understand changes in the binding as they relate to the gene AR. Furthermore, this assay endpoint can be referred to as a primary readout, because the performed assay has only produced 1 assay endpoint. To generalize the intended target to other relatable targets, this assay endpoint is annotated to the nuclear receptor intended target family, where the subfamily is steroidal.
Binding assays used specific radioligands (tritiated, iodinated) with non-radioactive competitive displacement ligands in agonist or antagonist protocols (as indicated) and various reference compounds and inhibitors to titrate specific binding to receptors and transporters. Most enzyme assays (CYPs, kinases, phosphatases, proteases, HDACs) used recombinant protein and specific substrates (fluorescence mostly, some colorimetric and radioactive) and inhibitors, followed by a biochemical separation of substrate and product. All assays for the biochemical HTS were initially run in duplicate at a single concentration (10 uM for CYP450 assays and 25 uM for all others). […] Each assay was run with positive and negative controls, and concurrent controls on every plate. The follow-up (secondary) screen tested active chemical-pairs in concentration series, as well as a few additional assays not tested in the primary screen, some selected negative inactives, and several cases re-run in the concentration series for confirmatory purposes.

Chain of chimpanzee Androgen Receptor (AR), AR (gene 747460) (O97775 whole entry, looked up): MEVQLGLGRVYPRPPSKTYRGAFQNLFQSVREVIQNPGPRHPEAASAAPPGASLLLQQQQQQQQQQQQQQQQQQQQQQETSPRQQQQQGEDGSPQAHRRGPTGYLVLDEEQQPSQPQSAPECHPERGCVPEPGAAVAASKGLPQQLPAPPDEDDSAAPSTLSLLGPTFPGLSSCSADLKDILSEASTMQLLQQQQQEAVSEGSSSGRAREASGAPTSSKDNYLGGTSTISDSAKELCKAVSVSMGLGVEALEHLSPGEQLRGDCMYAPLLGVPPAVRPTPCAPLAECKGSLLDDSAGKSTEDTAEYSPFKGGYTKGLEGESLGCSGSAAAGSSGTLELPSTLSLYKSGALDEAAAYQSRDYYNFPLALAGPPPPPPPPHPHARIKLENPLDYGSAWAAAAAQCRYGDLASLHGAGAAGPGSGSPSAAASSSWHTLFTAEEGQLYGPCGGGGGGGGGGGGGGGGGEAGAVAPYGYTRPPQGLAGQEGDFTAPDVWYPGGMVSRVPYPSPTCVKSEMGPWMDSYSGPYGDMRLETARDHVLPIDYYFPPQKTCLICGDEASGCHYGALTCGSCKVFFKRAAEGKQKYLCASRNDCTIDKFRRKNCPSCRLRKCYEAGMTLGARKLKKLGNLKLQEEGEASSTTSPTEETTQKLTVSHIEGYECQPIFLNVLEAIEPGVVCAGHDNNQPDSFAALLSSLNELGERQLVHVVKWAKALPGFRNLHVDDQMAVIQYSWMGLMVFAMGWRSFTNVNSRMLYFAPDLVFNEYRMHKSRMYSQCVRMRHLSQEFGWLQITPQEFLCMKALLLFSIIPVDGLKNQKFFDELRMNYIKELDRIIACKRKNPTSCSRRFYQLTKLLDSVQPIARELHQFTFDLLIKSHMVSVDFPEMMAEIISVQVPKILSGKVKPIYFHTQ

Row | SMILES | AC50 | outcome
1 | CCOP(=O)(NC(C)C)Oc1ccc(SC)c(C)c1 (configuration not stated) | 25 µM (active) | –
2 | CN(C)[C@@H]1C(=O)C(C(N)=O)=C(O)[C@@]2(O)C(=O)C3=C(O)c4c(O)cccc4[C@@](C)(O)[C@H]3[C@H](O)[C@@H]12 | 11.3 µM (active) | –
3 | CC[C@H](C)[C@H]1O[C@]2(C=C[C@@H]1C)C[C@@H]1C[C@@H](C/C=C(\C)[C@@H](O[C@H]3C[C@H](OC)[C@@H](O[C@H]4C[C@H](OC)[C@@H](NC)[C@H](C)O4)[C@H](C)O3)[C@@H](C)/C=C/C=C3\CO[C@@H]4[C@H](O)C(C)=C[C@@H](C(=O)O1)[C@]34O)O2 | 6.02 µM (active) | –
4 | C#CCC1=C(C)C(OC(=O)C2C(C=C(C)C)C2(C)C)CC1=O (configuration not stated) | – | inactive
5 | FC(F)C(F)(F)OCC(Cn1cncn1)c1ccc(Cl)cc1Cl (configuration not stated) | 5.47 µM (active) | –
6 | CCC(=O)Nc1ccc(Cl)c(Cl)c1 | 12.4 µM (active) | –
7 | Nc1c(Cl)cc([N+](=O)[O-])cc1Cl | 15.4 µM (active) | –
8 | CCc1cccc(CC)c1N(COC)C(=O)CCl | 34.6 µM (active) | –
9 | CCCOCC(=Nc1ccc(Cl)cc1C(F)(F)F)n1ccnc1 | 5.96 µM (active) | –
10 | CC(C1CC1)C(O)(Cn1cncn1)c1ccc(Cl)cc1 (configuration not stated) | 24.9 µM (active) | –
11 | C[Si](Cn1cncn1)(c1ccc(F)cc1)c1ccc(F)cc1 | 9.47 µM (active) | –
12 | COc1ccc(C(=CC(=O)N2CCOCC2)c2ccc(Cl)cc2)cc1OC | 17.3 µM (active) | –
